# Hits are enriched below; roughly 27% of the tested compounds scored in any of these assays.
# CYP2C9 activ: increases human cytochrome P450 2C9 activity; P11712; recombinant CYP2C9, luciferin-H conversion, luminescence; active compounds read high; factor 1 = untreated enzyme, 0 = blocked; activation factor at 5 µM; hit rate 1.4% among 96,000;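 active means activation factor of 2 or more for CYP2C9 at a 5 µM dose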;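 further: 0 = sulfaphenazole-blocked wells and 1 = vehicle-only wells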
# CYP2C19 inhib: inhibitors of human CYP2C19 | CYP2C19 Supersomes, luciferin-H EGE luminescence, 30 min | inhibition, % at 5 µM | hit rate 21% among 96,000;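 active means CYP2C19 inhibition above a set limit at 5 µM in the primary screen, cut at about 50% in these data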;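 further: plate controls were negative control wells for no effect and 2.5 mM tranylcypromine positive control for full effect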
# Target sequence (P33261 whole entry, looked up): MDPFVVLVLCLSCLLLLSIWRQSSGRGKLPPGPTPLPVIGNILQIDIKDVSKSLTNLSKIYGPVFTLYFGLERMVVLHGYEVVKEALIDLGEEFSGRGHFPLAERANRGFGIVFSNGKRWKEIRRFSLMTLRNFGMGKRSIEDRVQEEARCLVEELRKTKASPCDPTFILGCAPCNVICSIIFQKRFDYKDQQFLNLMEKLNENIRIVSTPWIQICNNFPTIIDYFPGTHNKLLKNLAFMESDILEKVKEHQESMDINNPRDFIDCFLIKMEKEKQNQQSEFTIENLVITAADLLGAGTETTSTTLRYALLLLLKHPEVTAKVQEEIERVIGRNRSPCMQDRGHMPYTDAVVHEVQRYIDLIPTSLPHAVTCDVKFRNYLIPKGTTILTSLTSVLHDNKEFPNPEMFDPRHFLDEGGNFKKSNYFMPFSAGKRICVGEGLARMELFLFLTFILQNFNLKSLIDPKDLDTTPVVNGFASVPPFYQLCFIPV
# CYP2C19 activ: cytochrome P450 2C19 (human) activation; P33261; recombinant CYP2C19, luciferin-H EGE luminescence; active compounds read high; 0 = fully inhibited enzyme, 1 = untreated enzyme; activation factor at 5 µM; 96,000 tested, under 10 active; AID 1025;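 active means activation factor of at least 2 at 5 µM in the primary screen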;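 further: 0 = wells with 2.5 mM tranylcypromine and 1 = vehicle-only wells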
# Cav3 T inh: human Cav3.2 channel inhibition, primary screen. O95180. Cav3.2-expressing cells, Fluo-4 calcium fluorescence FDSS; active compounds read low. B-score at 10 µM. hit rate 4% among 100,000;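 active means single-dose well whose peak fluorescence ratio is a statistical outlier from its plate by either plate-standardised score or position-corrected B-score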
# CYP2C9 inh: inhibitors of human CYP2C9; inhibition, % at 5 µM; P11712; hit rate 20% among 96,000; CYP2C9 Supersomes, luciferin-H conversion, luminescence; AID 777;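 active means blocking of liver enzyme CYP2C9 beyond about 50% at 5 µM, limit read from the data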
# An asterisk follows results filed as active; / = no result shown.
SMILES,CYP2C9 activ,CYP2C19 inhib,CYP2C19 activ,Cav3 T inh,CYP2C9 inh
O=C(NCc1ccccc1Cl)C1CCCN(S(=O)(=O)c2cccc3nsnc23)C1 (centres undefined),0.5,77*,0.2,0.56,50*
Cn1c(-c2ccc(F)cc2)cnc1NCc1ccc(F)cc1,0.7,69*,0.3,-0.35,28
COc1ccc(-c2cc(C(=O)OCC(=O)N3CCCC3)c3ccccc3n2)cc1,0.2,50*,0.5,-0.57,78*
Cn1c(=O)n(CCCOc2ccc(Cl)cc2)c2ccccc21,0.9,76*,0.2,-1.1,12
COc1ccccc1NC(=O)N1CCN(c2cc(-c3ccccc3)nc3ncnn23)CC1,0.8,33,0.7,0.001,20
O=C(CSc1nnc(Cc2ccccc2)n1Cc1ccco1)NC12CC3CC(CC(C3)C1)C2,0.6,37,0.6,-3.2*,39
CCCCCn1c(SCC(=O)OC)nc2c1c(=O)[nH]c(=O)n2C,0.9,4,1,1.2,10
CN(C)CCNc1nc2c(c(=O)[nH]c(=O)n2C)n1CC(O)COc1ccc(Cl)cc1Cl (centres undefined),0.9,9,0.9,0.81,10
CCOC(=O)N1CCN(C(=O)CSc2nnc(-c3cccc(OC)c3)o2)CC1,0.5,40,0.6,0.75,54*
Cc1ccccc1-c1nnc(NC(=O)CSc2nc3ccccc3s2)s1,/,/,/,-0.96,/
Cc1sc2ncn(CC(=O)OC(C)C)c(=O)c2c1C,0.6,67*,0.3,-0.76,41
COc1cc(C(=O)NCc2ccc3c(c2)OCO3)ccc1OCc1c(C)noc1C,0.6,5,1,0.16,38
NS(=O)(=O)c1ccc(CNC(=O)c2ccc(Br)o2)cc1,1.1,-13,1.1,-0.3,-9
O=C(NCCCN1CCOCC1)C1CC(=O)N(C2CCCCC2)C1 (centres undefined),1,40,0.6,0.29,1
COc1ccc(/C=C2\NC(=S)N(CC3CCCO3)C2=O)c(OC)c1C (centres undefined),0.8,34,0.7,-0.06,15
CCOC(=O)c1c(Nc2ccccc2N)cc(C)nc1C,0.9,72*,0.3,0.84,6
CCC(C)(C)n1nnnc1C(c1ccc(OC)c(OC)c1)N1CCN(c2ccccc2)CC1 (centres undefined),0.3,68*,0.3,-1,71*
Cc1ccc(-c2nnc(N3CCOCC3)c3ccccc23)cc1S(=O)(=O)NCC1CCCO1 (centres undefined),0.3,47,0.5,1.1,71*
Cc1ccn2c(NC(=O)c3ccco3)c(-c3ccccc3)nc2c1,/,/,/,-2.2,/
O=C(NCc1ccco1)c1ccc2nc3sc4c(c3c(=O)n2c1)CCCC4,0.6,19,0.8,-2.2,40
CCOC(=O)c1cnc(SCC(=O)Nc2sc(C)c(C)c2C#N)nc1N,0.4,18,0.8,3.1,62*
COc1ccc(N2CCN(c3nc(NCCc4ccc(OC)c(OC)c4)nc(OC)n3)CC2)cc1,0.2,82*,0.2,-2,83*
COc1ccc(Cl)cc1S(=O)(=O)N1CCN(c2ccc(F)cc2)CC1,3.2*,98*,0,-3.7*,-220
Cc1nn(C(=O)c2cccs2)c(C)c1CN1C(=O)c2ccccc2C1=O,0.6,28,0.7,0.088,39
CCCCP(=O)(CCCC)Cc1ccccc1O,1.1,-9,1.1,-0.39,-15
SMILES,CYP2C9 activ,CYP2C19 inhib,CYP2C19 activ,Cav3 T inh,CYP2C9 inh
COc1cc(C(=O)N(Cc2ccc(F)cc2)C2CCS(=O)(=O)C2)cc(OC)c1OC (centres undefined),0.9,-5,1,1.7,8
O=C(NCCc1ccccc1)C1CCCN(S(=O)(=O)c2cccnc2)C1 (centres undefined),0.8,12,0.9,0.9,16
O=C(NCc1ccc2c(c1)OCO2)c1ccc(CS(=O)(=O)c2cccc(C(F)(F)F)c2)o1,0.1,76*,0.2,/,94*
CC(Oc1cc(C(F)(F)F)cc(C(F)(F)F)c1)C(=O)NC(N)=O (centres undefined),1.2,0,1,-0.37,-21
Cn1c(O)c(C=NCC2CCNCC2)c(=O)n(C)c1=O,/,/,/,1.6,/
CC1OC(Nc2ccc(OC(F)(F)F)cc2)C(O)C(O)C1O (centres undefined),1,-3,1,0.56,-4
Cc1ccc(C(N)=O)cc1S(=O)(=O)Nc1cccc(C)c1C,0.7,99*,0,-0.12,35
CCC(C)C1C(C#N)=C(N)Oc2n[nH]c(-c3ccccc3)c21 (centres undefined),0.8,53*,0.5,0.081,16
CCCC(=O)Nc1ccc(C(=O)NNC(=O)COc2ccc(Br)c(C)c2)cc1,1,0,1,/,4
C/C(=N/NS(=O)(=O)c1ccc(Cl)cc1)c1cccc(O)c1,0.8,22,0.8,-3.6,23
CCCNC(=O)c1onc(CSc2ccc(Cl)cc2)c1C(=O)NCCC(C)C,/,/,/,-3.1,/
O=C(Nc1cccc(Cl)c1)OCCN1CCN(Cc2ccccc2)CCC1=O,/,/,/,-0.53,/
CCOC(=O)c1ccc(Cn2c(-c3ccccc3)nnc2-c2ccccc2)o1,0.4,31,0.7,-3.7,58*
COc1cc2c(cc1OC)CN(Cc1cc(=O)n3cc(C)ccc3n1)CC2,0.7,5,1,0.88,28
CCC(=O)N1CN(S(=O)(=O)c2ccc(C)cc2)CC1C (centres undefined),0.9,53*,0.5,0.35,13
CC1Cc2ccccc2N1C(=O)CCn1c(=O)oc2ccccc21 (centres undefined),0.2,94*,0.1,0.51,77*
Cc1cccn2cc(CCNC(=O)c3ccc(Br)o3)nc12,0.9,22,0.8,0.09,7
Cc1ccc(/C=C/S(=O)(=O)N2CCC(C(=O)O)CC2)cc1,1.1,-13,1.1,0.65,-10
O=C(NCc1cccs1)c1cc2ccccc2o1,0.8,56*,0.4,-1.8,18
Oc1ccc(-c2[nH]nc(-c3ccccc3)c2-c2nc3ccccc3[nH]2)cc1,1.2,-18,1.2,-5.5*,-15
COc1ccc2[nH]c(=O)c(CN(Cc3cccs3)Cc3nnnn3C(C)(C)C)cc2c1,0.1,91*,0.1,-3,88*
CCOc1ccc(OCC)c(S(=O)(=O)NCc2ccccn2)c1,0.9,43,0.6,0.38,14
C#Cc1ccc([C@H]2C=C(C(=O)NC3CC3)O[C@@H](OCC)[C@@H]2CCCO)cc1,/,/,/,1.1,/
CCc1ccccc1NC(=O)N[C@@H](C)C(=O)OC,1,7,0.9,-0.96,3
CC1(C)C[C@H](O)[C@@]23C[C@@H](OC2=O)[C@]2(C)C(=CCC4[C@@]5(C)CC[C@H](O)C(C)(C)C5CC[C@]42C)[C@@H]3C1 (some centres undefined),/,/,/,-1.1,/
CCn1nnnc1-c1ccc(OC)c(S(=O)(=O)Nc2ccc(C(=O)OC)cc2)c1,0.7,23,0.8,1.1,35
Cc1ccc(C(=O)COC(=O)CNC(=O)c2ccco2)cc1,0.9,45,0.5,-0.51,10
COC(=O)C1CCN(S(=O)(=O)c2cn(C)c(=O)n(C)c2=O)CC1,1.1,-13,1.1,-0.054,-10
O=C1CC2(CCOCC2)Oc2ccc3ccccc3c21,/,/,/,-0.18,/
